About 2,000 (36%) of roughly 5,500 compounds were called active. Inconclusive results (about 18%) are left out. Rule as the data show it: active = normalized growth mostly below about 0.91 (no sharp cut-off); inconclusive = no clear call, values can overlap the other calls; inactive = mostly above about 0.92. The list shows a part of the results.
Assay: chemical genetic growth profiling, strain panel (AID 1159580);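 also: tested at 20 µM; growth read once vehicle control cultures reached saturation at 30 °C; 1 = growth at the plate median or of vehicle wells; lower values mean less growth of the strain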
Settings: S. cerevisiae deletion strains, growth OD
[1] = locus YDR150W, strain NUM1, stronger effect = lower value
[2] = locus YGR078C, strain PAC10, stronger effect = lower value
[3] = locus YMR263W, strain SAP30, stronger effect = lower value
[4] = locus YNL322C, strain KRE1, stronger effect = lower value
[5] = locus YPL241C, strain CIN2, stronger effect = lower value

Measured: normalized growth

COc1ccc(S(=O)(=O)Nc2cc(C)c(C)cc2[N+](=O)[O-])c(OC)c1
inactive: locus YAL013W, strain DEP1, stronger effect = lower value 1.01 | locus YBR229C, strain ROT2, stronger effect = lower value 1 | locus YCL061C, strain MRC1, stronger effect = lower value 1 | locus YDL101C, strain DUN1, stronger effect = lower value 1.01 | [1] 0.885 | locus YEL061C, strain CIN8, stronger effect = lower value 1.01 | [2] 0.995 | locus YGR229C, strain SMI1, stronger effect = lower value 1.01 | locus YHR030C, strain SLT2, stronger effect = lower value 0.991 | locus YHR087W, strain rtc3, stronger effect = lower value 1 | locus YJR043C, strain POL32, stronger effect = lower value 1 | locus YJR075W, strain HOC1, stronger effect = lower value 1.01 | locus YKL190W, strain CNB1, stronger effect = lower value 1.02 | locus YLR039C, strain RIC1, stronger effect = lower value 0.968 | locus YLR058C, strain SHM2 (second series), stronger effect = lower value 1 | locus YLR085C, strain ARP6, stronger effect = lower value 1.04 | locus YLR262C, strain YPT6, stronger effect = lower value 0.967 | locus YML094W, strain GIM5, stronger effect = lower value 0.983 | locus YMR219W, strain ESC1, stronger effect = lower value 0.999 | [3] 0.973 | locus YNL128W, strain TEP1, stronger effect = lower value 1.02 | locus YNL153C, strain GIM3, stronger effect = lower value 1.02 | locus YNL298W, strain CLA4 (second series), stronger effect = lower value 1.04 | [4] 0.989 | locus YNR030W, strain Alg12, stronger effect = lower value 0.998 | locus YPL055C, strain LGE1, stronger effect = lower value 0.889 | [5] 1.03 | locus YPR135W, strain CTF4, stronger effect = lower value 0.946

Ic1ccccc1CNC1C2CCN(CC2)C1C(c1ccccc1)c1ccccc1 (configuration not stated)
inactive: locus YAL040C, strain CLN3, stronger effect = lower value 0.998 | locus YCL061C, strain MRC1 (second series), stronger effect = lower value 0.984 | [1] 0.996 | locus YDR363W, strain ESC2, stronger effect = lower value 0.977 | locus YER002W, strain NOP16, stronger effect = lower value 1.05 | [2] 1 | [3] 0.998 | locus YMR307W, strain GAS1, stronger effect = lower value 0.989 | locus YNL175C, strain NOP13, stronger effect = lower value 1.05 | locus YNL197C, strain WHI3, stronger effect = lower value 1.07 | locus YNL224C, strain SQS1, stronger effect = lower value 1.05 | [4] 1 | locus YOR083W, strain WHI5 (second series), stronger effect = lower value 1.05 | [5] 0.998
